Assay outcomes (PubChem)
Giardia kill = Small Molecules that selectively kill Giardia lamblia: qHTS | actives 0.15% (n = 340,000) | activity change, % at 7.66 µM, hits read low | Giardia lamblia trophozoite viability; in the data active = activity change below about -80%; inconclusive = between about -30% and that limit;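 also: parasites exposed to compound for two days anaerobically before the ATP read; % is scaled to controls: 0 for no effect and ±100 for the full control effect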
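Viability, read as ATP luminescence: trophozoites at 100 cells/well, compound added, 48 hrs anaerobic at 37 deg C, then 15-30 min room-temperature development before reading.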
TGFb inhibitor = qHTS for Inhibitors of TGF-b; HepG2 CAGA-GFP TGF-b/SMAD3 reporter, GFP fluorescence, 18 h; TGF-beta stimulated, 500 pg/mL final; Potency, µM (titrated, usually from 46.1 µM), inactives show top-dose activity, negative = inhibition, usual class: inhibitors; actives 1.2% (n = 410,000); also: potency is read from the fitted curve at half-maximal effect; % is scaled to controls: 0 for no effect and ±100 for the full control effect; nearly all actives have a fitted effect of over 65% in size
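Inhibition was scored as loss of TGF-beta-induced (500 pg/mL final, 18 hours, 37 degrees C) GFP in HEPG2 cells carrying a CAGA-GFP reporter, in DMEM with 1% FBS. Well GFP was summed per cell; Activity was normalised to unstimulated and stimulated DMSO wells, then concentration-response fitting.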
ATXN2 expr inh = Primary qHTS for Inhibitors of ATXN expression; HEK-293 ATXN2-luciferase reporter, luminescence, 24 h; Potency, µM (top dose mostly 57 µM), without a hit: at the highest dose activity change, negative = inhibition, hits mostly inhibitors; actives 0.72% (n = 360,000); also: potency is read from the fitted curve at half-maximal effect; % is scaled to controls: 0 for no effect and ±100 for the full control effect; nearly all actives have a fitted effect of over 55% in size
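ATXN2-luciferase reporter cells (luciferase flanked by upstream and downstream ATXN2 gene portions) were treated 24 h at 37 °C with compounds at up to 57 uM. SteadyGlo luminescence gave expression; GF-AFC fluorescence gave viability.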
S2 tox = Viability Counterscreen for Primary qHTS for Inhibitors of ATXN expression; Potency, µM (top dose mostly 56.7 µM), hits mostly cytotoxic; S2 cells (HEK-293 line with an ATXN2-luciferase reporter) viability, CellTiter-Fluor protease fluorescence, 24 h; actives 0.49% (n = 400,000); AID 651635, 2014; also: potency is read from the fitted curve at half-maximal effect; nearly all actives have a fitted effect of over 40% in size
HepG2 tox = qHTS for Inhibitors of TGF-b: Cytotox Counterscreen; Potency, µM (doses to about 46.1 µM), inactives show at the highest dose activity change, negative = cytotoxicity, actives largely listed as cytotoxic; actives 0.76% (n = 410,000); AID 588856, 2011; HepG2 CAGA-GFP viability, ATP luminescence, 18 h; also: potency is read from the fitted curve at half-maximal effect
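HepG2 CAGA-GFP cells (1000/well, DMEM with 1% FBS) received compound, then TGF-beta at 500 pg/mL final, and were incubated 18 hours at 37 degrees C. Viability was read by CellTiter-Glo luminescence. Media-only wells were set as complete cell-killing and DMSO as no toxicity.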
uPA generation = qHTS for Inhibitors of Cell Surface uPA Generation | Potency, µM (highest dose often 38.3 µM), for inactives: top-dose activity change, negative = inhibition, usual class: inhibitors | actives 0.31% (n = 330,000) | cell surface uPA generation assay, qHTS; active = well fitted inhibition curve with a large enough effect; inconclusive = small, poorly fitted or top-dose-only effect; inactive = no such curve, though single readings can be large or run the other way; tested in mouse RAW 264.7 cells; also: potency is read from the fitted curve at half-maximal effect; % is scaled to controls: 0 for no effect and ±100 for the full control effect; nearly all actives have a fitted effect of over 55% in size
* marks the source's active call; other numbers are inactive results. Only some compounds are listed: those with a hit (about 2.6% of all), similar ones and a draw of the others. Unless noted, calls follow the shape of the dose curve; as a rule, active = well fitted curve in the direction sought with a large enough effect; inconclusive = small, poorly fitted or top-dose-only effect, or another doubt; inactive = no such curve, though single readings can be large; an effect the other way counts as inactive or inconclusive.

CCCCC[n+]1ccn(C2=C([O-])c3ccccc3C(=O)/C2=N\S(=O)(=O)c2ccc(Cl)cc2)c1 was read as Giardia kill 8, TGFb inhibitor 3.2µM*, ATXN2 expr inh -24%, S2 tox inactive, HepG2 tox 3.5µM* and uPA generation 4%.
CCCOc1cccc(C(=O)Nc2ccc3c(c2)OCCO3)c1 was read as Giardia kill inconclusive, TGFb inhibitor -19%, S2 tox inactive, HepG2 tox -37% and uPA generation 10µM*.
`CC(=O)N(C)c1ccc(OCC(O)Cn2c(C)nc3ccccc32)cc1` (stereo not given) gave Giardia kill 11, TGFb inhibitor -4%, S2 tox inactive, HepG2 tox -2% and uPA generation 4%.
For CO[C@@]1(NC(=O)C(C(=O)O)c2ccc(O)cc2)C(=O)N2C(C(=O)O)=C(CSc3nnnn3C)CO[C@@H]21 (stereo not given in full) the results were ATXN2 expr inh 12% and S2 tox inactive.
Screening O=C(c1ccccc1)c1ccc(OCC(O)CNCc2cccc(Cl)c2)cc1 (stereo not given) returned Giardia kill -19, TGFb inhibitor inconclusive, ATXN2 expr inh -4%, S2 tox inactive, HepG2 tox 11µM* and uPA generation -7%.
Cc1ccc(Cl)cc1N(C)C(=O)c1cc2ccc3cccnc3c2[nH]1 was read as TGFb inhibitor 11µM* and HepG2 tox 13µM*.
O=C(NCc1cccs1)c1ccc(CSc2nc3ccncc3n2Cc2ccccc2F)cc1 was read as TGFb inhibitor 8.9µM*, ATXN2 expr inh 12%, S2 tox inactive and HepG2 tox -30%.
Screening CCOC(=O)c1ccc(Nc2cc(C)nc(-c3ccccc3)n2)cc1 returned Giardia kill -10, TGFb inhibitor -22%, S2 tox inactive, HepG2 tox 2% and uPA generation 5µM*.
Screening Nc1ccn([C@@H]2O[C@H](CO)[C@@H](O)[C@@H]2O)c(=O)n1 returned Giardia kill inconclusive, TGFb inhibitor 22%, ATXN2 expr inh inconclusive, S2 tox inactive, HepG2 tox -4% and uPA generation -93%.
Screening CC[C@H]1OC(=O)[C@H](C)[C@@H](O[C@H]2C[C@@](C)(OC)[C@@H](O)[C@H](C)O2)[C@H](C)[C@@H](O[C@@H]2O[C@@H](C)C[C@H](N(C)C)[C@@H]2O)[C@](C)(O)C[C@@H](C)C(=O)[C@H](C)[C@@H](O)[C@]1(C)O returned ATXN2 expr inh -1%.
For O=C1NC(=O)C(=Cc2ccc(-c3ccc(F)cc3)o2)S1 the results were ATXN2 expr inh 23%.
NC(c1csc(Nc2cc(NCc3ccco3)ncn2)n1)c1ccccc1Cl (stereo not given) was read as TGFb inhibitor inconclusive, ATXN2 expr inh -32%, S2 tox inconclusive and HepG2 tox -45%.
For CCc1ccc(CNC(=O)c2cc3c(C)nc4ccccc4c3o2)cc1 the results were Giardia kill 4, TGFb inhibitor inconclusive, ATXN2 expr inh 20µM*, S2 tox inconclusive, HepG2 tox -19% and uPA generation inconclusive.
O=C(Cn1cnnn1)N[C@@H]1C(=O)N2C(C(=O)O)=C(CSc3nncs3)CS[C@H]12 was read as S2 tox inactive.
Screening CCC1(c2ccccc2)ON(c2c(Br)cccc2Br)C1=O (stereo not given) returned Giardia kill -15, TGFb inhibitor inconclusive, ATXN2 expr inh 22µM*, S2 tox inconclusive, HepG2 tox -102% and uPA generation inconclusive.
Screening COc1cc(C2c3cc4c(cc3C(OC3OC5COC(c6cccs6)OC5C(O)C3O)C3COC(=O)C23)OCO4)cc(OC)c1O (stereo not given) returned Giardia kill 6, TGFb inhibitor 23%, ATXN2 expr inh 0.32µM*, S2 tox inconclusive, HepG2 tox -17% and uPA generation -90%.
CCCc1cc(=O)oc2c3c(c4c(c12)OC(C)(C)C=C4)OC(C)C(C)C3O (stereo not given) was read as Giardia kill 10, TGFb inhibitor inconclusive, ATXN2 expr inh inconclusive, S2 tox inconclusive, HepG2 tox 7.9µM* and uPA generation 1.4µM*.
For CC(C)CCn1c(N)c(S(=O)(=O)c2cccs2)c2nc3ccccc3nc21 the results were Giardia kill 6, TGFb inhibitor 16µM*, ATXN2 expr inh 18µM*, S2 tox inconclusive, HepG2 tox -34% and uPA generation -1%.
`CCOc1ccc(/C=C/c2nc(C#N)c(NCCc3ccccc3)o2)cc1` gave TGFb inhibitor -9% and HepG2 tox -6%.
`CC(C)C(=O)Nc1cccc(C(F)(F)F)c1` gave ATXN2 expr inh 11% and S2 tox inactive.
NC(Cc1ccc(F)cc1)c1csc(Nc2cc(Oc3ccccc3)ncn2)n1 (stereo not given) was read as TGFb inhibitor inconclusive, ATXN2 expr inh inconclusive, S2 tox 28µM* and HepG2 tox 13µM*.
Screening Clc1ccc(/C=C/c2ccnc3ccccc23)c(Cl)c1 returned TGFb inhibitor inconclusive and HepG2 tox -42%.
O=C(Nc1ccc(NC(=O)c2ccco2)cc1)c1ccc2c(c1)OCCO2 was read as Giardia kill -3, TGFb inhibitor 6%, ATXN2 expr inh 16µM*, S2 tox inconclusive, HepG2 tox 6% and uPA generation -1%.
Cc1ccc(NC(=O)CC(=O)Nc2ccc(C)cc2C)c(C)c1 was read as Giardia kill 1, TGFb inhibitor inconclusive, S2 tox inactive, HepG2 tox -3% and uPA generation 16%.
`COc1ccccc1C(=O)NC(=O)OCCn1c(C)cnc1[N+](=O)[O-]` gave Giardia kill -82*, TGFb inhibitor 10%, ATXN2 expr inh 0%, S2 tox inactive, HepG2 tox 2% and uPA generation 3%.
`Cc1ccc(OCCn2cc(C(=S)N3CCCC3)c3ccccc32)cc1C` gave Giardia kill 15, TGFb inhibitor -18%, ATXN2 expr inh -15%, S2 tox inconclusive, HepG2 tox 16µM* and uPA generation -15%.
COc1ccc(-c2nnc(C3CCN(S(=O)(=O)c4cccc(Cl)c4)CC3)o2)cc1 was read as TGFb inhibitor inconclusive, ATXN2 expr inh 18µM*, S2 tox 11µM* and HepG2 tox -48%.
`COC(=O)c1cc(CNC(=O)c2ccc(N(C)C)cc2)cc(NC(=O)c2ccccc2Cl)c1` gave S2 tox inactive.
